What all share (assay): DAPPL (digital affinity profiling via proximity ligation, sequencing); 10 mM Tris-HCl pH 7.5, 50 mM NaCl, 1 mM DTT, 4% glycerol, room temperature, 30 min; GST-TFs on glutathione beads, 16-mer random dsDNA library, 0.1% formaldehyde crosslink after washing; high values mean tight binding
What all share (conditions): protein: recombinant; tags: N-terminal GST; dsDNA, one strand shown

In assay [1] the target is T1, FLI1 (Homo sapiens, UniProt Q01543 1-452).
T1 sequence: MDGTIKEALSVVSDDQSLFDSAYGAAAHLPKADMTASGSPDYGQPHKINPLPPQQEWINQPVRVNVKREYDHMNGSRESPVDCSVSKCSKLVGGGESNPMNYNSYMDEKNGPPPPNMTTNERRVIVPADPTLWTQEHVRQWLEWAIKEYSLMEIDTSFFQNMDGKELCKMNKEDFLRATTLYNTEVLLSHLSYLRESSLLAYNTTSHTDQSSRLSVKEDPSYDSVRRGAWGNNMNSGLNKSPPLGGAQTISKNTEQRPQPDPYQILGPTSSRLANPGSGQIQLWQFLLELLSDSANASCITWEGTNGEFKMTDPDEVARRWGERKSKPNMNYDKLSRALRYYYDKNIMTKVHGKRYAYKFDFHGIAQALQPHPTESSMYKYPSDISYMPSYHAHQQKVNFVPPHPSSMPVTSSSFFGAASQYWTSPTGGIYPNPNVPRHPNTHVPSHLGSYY
In outline: (§1)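 Binding signal is defined as a hexamer's read frequency for one factor over its frequency for the tag-only sample. To obtain reads, GST-fused human transcription factors were expressed in yeast, captured on glutathione beads, barcoded with DNA and pooled with that sample. Pools met 200 nmole of a 16-mer random double-stranded DNA library in Tris/NaCl/DTT/glycerol buffer for 30 min at room temperature before washing, 0.1% formaldehyde crosslinking, proximity ligation (BsaI/T4 ligase, 1 h, 37 °C), PCR and Illumina NextSeq500 sequencing.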

In assay [2] the target is T2, ELK1 (Homo sapiens, UniProt P19419 1-428).
T2 sequence: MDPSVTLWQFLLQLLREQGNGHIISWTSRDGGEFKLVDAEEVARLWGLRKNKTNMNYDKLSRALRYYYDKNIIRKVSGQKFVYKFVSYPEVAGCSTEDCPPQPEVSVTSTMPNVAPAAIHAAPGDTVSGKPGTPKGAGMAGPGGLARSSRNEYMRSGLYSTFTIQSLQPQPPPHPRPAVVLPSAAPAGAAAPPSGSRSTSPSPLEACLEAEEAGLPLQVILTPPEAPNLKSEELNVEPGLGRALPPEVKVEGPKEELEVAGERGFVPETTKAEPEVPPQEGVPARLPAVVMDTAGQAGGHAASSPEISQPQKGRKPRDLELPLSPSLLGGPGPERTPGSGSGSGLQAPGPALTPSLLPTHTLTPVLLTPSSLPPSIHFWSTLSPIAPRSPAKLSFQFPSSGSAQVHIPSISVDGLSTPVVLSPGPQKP
Summed up:
as §1

Assay [3] concerns the target T3, GABPA (Homo sapiens, UniProt Q06546 1-454).
T3 sequence: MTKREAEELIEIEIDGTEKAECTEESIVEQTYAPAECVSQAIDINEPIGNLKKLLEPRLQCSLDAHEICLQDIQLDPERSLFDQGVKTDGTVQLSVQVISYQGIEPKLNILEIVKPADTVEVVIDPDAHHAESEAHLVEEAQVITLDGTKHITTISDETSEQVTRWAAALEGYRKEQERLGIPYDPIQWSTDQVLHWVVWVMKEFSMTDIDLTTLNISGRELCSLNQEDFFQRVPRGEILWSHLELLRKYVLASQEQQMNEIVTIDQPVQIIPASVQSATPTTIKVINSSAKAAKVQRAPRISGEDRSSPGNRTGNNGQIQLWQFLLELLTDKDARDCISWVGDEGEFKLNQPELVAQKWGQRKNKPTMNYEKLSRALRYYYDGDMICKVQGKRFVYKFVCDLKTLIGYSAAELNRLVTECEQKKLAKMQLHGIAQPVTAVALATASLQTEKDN
In outline:
as §1

The target of assay [4] is T4, ERG (Homo sapiens, UniProt P11308 1-479).
T4 sequence: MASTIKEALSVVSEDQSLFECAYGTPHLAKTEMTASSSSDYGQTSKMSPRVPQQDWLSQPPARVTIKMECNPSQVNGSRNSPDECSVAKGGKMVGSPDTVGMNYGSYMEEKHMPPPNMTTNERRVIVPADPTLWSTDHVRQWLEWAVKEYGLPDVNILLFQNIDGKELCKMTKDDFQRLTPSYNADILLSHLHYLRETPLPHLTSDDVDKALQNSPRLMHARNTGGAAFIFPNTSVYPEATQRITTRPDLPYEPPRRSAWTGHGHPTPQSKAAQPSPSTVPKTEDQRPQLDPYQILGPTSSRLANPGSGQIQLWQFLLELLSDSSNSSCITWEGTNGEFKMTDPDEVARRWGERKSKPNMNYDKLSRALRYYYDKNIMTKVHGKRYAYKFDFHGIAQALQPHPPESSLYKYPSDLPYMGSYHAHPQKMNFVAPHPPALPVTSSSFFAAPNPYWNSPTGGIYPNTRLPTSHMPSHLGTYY
Summed up:
as §1

The target in assay [5] is ELF1 (Homo sapiens, UniProt P32519 1-619). Summed up:
as §1

The target in assay [6] is T5, EHF (Homo sapiens, UniProt Q9NZC4 1-300).
T5 sequence: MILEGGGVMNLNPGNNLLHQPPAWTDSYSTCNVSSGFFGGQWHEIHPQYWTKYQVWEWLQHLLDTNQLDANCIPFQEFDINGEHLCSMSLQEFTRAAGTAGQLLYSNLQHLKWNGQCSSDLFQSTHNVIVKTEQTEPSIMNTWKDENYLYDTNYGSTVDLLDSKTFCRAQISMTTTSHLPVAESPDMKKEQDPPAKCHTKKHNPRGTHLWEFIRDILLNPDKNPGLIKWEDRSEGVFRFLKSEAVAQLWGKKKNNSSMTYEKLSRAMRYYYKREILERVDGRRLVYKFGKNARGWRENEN
Summed up: as §1

Assay [7] addresses SPI1 (Homo sapiens, UniProt P17947 1-270). In outline:
as §1

For assay [8], the target named is SPIB (Homo sapiens, UniProt Q01892 1-262). Summed up:
as §1

Assay [9] deals with T6, ELK3 (Homo sapiens, UniProt P41970 1-407).
T6 sequence: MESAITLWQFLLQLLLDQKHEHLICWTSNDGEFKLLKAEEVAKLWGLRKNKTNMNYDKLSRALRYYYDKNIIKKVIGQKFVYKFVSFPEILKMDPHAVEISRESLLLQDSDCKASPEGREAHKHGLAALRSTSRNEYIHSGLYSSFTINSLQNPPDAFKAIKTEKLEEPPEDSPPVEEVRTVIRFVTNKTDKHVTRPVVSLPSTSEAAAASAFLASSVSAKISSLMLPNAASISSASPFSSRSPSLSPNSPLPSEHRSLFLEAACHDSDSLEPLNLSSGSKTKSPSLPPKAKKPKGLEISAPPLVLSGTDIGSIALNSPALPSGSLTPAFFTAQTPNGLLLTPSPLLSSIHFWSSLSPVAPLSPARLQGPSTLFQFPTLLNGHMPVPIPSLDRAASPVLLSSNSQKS
Summed up: as §1

Assay [10] concerns the target T7, FEV (Homo sapiens, UniProt Q99581 1-238).
T7 sequence: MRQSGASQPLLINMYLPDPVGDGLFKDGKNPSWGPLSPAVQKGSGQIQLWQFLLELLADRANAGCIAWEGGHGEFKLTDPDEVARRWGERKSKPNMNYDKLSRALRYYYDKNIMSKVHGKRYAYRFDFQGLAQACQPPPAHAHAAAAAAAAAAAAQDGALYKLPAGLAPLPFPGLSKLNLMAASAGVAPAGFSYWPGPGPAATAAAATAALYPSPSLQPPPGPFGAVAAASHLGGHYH
In outline:
as §1

Assay [11] has as its target ETV5 (Homo sapiens, UniProt P41161 1-510). In outline:
as §1

The target in assay [12] is T8, SPIC (Homo sapiens, UniProt Q8N5J4 1-248).
T8 sequence: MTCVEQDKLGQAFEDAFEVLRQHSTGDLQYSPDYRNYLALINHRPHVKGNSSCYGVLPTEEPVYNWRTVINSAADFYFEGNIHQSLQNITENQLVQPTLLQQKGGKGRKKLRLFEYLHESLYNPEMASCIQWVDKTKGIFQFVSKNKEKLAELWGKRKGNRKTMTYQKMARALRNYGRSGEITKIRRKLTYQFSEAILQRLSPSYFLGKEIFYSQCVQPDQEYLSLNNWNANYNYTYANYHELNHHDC
Summed up: as §1

Assay [13] deals with ELF4 (Homo sapiens, UniProt Q99607 1-663). Summed up: as §1
Chain of ELF4 (Q99607 whole entry): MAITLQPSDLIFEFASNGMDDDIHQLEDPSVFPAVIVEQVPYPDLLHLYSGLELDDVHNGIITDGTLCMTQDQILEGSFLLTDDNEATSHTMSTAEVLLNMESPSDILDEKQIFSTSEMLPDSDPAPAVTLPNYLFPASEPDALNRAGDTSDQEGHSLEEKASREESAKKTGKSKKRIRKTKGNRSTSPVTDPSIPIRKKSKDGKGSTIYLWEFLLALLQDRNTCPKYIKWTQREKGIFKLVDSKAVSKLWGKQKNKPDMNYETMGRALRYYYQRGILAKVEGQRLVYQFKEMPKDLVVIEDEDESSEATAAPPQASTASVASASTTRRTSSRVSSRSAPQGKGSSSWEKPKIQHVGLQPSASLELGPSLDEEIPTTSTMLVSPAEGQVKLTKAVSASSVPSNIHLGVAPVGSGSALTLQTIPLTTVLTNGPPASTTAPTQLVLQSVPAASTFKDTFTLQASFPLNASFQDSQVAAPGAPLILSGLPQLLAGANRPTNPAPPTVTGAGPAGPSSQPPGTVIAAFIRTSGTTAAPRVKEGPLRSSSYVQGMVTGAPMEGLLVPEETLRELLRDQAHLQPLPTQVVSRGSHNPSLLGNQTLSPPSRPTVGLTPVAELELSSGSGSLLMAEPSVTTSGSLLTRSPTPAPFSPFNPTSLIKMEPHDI
Assay [14] concerns the target T9, ELK4 (Homo sapiens, UniProt P28324-2 1-405).
T9 sequence: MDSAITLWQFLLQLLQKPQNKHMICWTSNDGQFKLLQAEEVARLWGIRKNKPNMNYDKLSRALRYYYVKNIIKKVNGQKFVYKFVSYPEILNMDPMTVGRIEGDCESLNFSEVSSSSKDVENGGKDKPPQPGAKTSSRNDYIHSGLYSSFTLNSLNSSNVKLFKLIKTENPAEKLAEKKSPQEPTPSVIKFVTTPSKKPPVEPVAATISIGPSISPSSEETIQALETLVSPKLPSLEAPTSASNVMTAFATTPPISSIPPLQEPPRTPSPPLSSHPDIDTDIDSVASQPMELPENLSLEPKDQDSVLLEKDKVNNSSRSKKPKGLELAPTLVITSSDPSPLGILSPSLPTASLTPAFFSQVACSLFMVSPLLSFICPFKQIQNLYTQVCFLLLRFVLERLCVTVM
In outline: as §1

For assay [15], the target named is T10, ETV2 (Homo sapiens, UniProt O00321 1-342).
T10 sequence: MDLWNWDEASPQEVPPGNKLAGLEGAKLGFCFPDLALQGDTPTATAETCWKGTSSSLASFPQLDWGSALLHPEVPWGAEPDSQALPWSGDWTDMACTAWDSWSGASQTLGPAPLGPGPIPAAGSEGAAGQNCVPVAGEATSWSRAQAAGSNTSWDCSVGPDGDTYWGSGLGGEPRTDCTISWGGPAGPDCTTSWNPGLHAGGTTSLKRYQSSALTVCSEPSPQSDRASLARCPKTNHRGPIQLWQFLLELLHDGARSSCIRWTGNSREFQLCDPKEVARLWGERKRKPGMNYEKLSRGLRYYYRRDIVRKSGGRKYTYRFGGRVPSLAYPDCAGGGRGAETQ
Summed up:
as §1

The target in assay [16] is T11, ELF3 (Homo sapiens, UniProt P78545 1-371).
T11 sequence: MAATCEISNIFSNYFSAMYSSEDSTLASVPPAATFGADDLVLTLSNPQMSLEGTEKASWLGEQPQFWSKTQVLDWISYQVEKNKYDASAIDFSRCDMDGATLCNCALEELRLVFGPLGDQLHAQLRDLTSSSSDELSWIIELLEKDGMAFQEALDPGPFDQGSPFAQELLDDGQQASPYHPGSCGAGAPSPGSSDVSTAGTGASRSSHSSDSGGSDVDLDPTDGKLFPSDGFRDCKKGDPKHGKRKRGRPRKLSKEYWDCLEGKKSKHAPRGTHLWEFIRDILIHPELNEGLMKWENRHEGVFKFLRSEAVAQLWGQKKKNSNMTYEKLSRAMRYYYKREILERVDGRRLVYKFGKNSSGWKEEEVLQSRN
Summed up:
as §1

The target in assay [17] is ETV1 (Homo sapiens, UniProt P50549 1-477). Summed up:
as §1

Chain of ELF1 (P32519 whole entry): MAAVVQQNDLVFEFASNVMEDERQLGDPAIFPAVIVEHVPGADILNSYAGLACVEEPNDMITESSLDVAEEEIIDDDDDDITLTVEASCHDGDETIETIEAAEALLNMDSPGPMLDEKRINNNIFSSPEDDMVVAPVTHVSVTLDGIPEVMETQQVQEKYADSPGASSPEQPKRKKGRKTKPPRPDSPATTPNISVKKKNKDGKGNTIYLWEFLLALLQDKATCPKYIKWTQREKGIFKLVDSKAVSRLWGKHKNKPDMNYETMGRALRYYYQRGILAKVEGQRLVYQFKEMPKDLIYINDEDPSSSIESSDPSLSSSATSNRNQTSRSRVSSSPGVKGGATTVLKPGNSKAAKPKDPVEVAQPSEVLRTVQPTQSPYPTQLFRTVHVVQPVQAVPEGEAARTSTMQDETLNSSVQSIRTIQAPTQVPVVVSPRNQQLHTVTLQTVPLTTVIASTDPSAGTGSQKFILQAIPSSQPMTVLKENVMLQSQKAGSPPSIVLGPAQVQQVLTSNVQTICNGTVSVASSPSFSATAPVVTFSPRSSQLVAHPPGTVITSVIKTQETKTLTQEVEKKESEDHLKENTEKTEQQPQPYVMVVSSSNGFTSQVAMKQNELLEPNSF
Chain of ETV5 (P41161 whole entry): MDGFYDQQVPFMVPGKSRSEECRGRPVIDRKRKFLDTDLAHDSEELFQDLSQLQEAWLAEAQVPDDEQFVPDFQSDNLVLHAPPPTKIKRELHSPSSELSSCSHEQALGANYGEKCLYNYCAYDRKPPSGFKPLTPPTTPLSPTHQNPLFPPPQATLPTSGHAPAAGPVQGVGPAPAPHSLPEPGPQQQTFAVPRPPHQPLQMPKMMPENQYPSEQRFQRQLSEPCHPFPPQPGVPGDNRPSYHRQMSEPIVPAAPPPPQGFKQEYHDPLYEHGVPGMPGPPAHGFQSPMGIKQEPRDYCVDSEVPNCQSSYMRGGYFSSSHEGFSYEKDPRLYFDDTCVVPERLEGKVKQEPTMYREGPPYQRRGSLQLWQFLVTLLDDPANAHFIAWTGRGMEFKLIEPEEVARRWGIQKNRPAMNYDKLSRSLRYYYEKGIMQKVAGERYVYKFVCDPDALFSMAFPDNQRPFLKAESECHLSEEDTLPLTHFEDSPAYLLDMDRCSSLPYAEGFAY
Chain of SPIB (Q01892 whole entry): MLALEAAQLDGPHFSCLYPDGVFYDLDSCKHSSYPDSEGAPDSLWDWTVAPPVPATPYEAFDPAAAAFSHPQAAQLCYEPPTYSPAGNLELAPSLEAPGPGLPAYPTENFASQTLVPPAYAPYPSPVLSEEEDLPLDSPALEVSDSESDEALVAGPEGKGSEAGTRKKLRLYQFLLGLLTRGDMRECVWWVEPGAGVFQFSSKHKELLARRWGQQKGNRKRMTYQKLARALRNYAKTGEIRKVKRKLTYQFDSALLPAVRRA
Chain of ETV1 (P50549 whole entry): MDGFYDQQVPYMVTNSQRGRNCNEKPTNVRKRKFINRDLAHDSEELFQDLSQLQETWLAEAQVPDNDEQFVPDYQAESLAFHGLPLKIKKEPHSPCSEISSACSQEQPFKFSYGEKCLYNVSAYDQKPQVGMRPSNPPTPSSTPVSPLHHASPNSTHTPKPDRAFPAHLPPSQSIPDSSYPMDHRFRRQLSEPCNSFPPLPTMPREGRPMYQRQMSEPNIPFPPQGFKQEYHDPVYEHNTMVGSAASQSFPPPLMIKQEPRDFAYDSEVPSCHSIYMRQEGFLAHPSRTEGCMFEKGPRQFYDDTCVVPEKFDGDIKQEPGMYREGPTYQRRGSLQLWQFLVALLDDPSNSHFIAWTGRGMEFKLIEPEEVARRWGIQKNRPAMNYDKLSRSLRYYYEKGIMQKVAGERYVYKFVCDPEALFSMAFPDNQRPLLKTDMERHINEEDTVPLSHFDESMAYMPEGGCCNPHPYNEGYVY

Consider ACATGT, for which the binding signal is 1.23 fold enrichment (6-mer frequency, TF over GST control) in [1]; 1.14 fold enrichment (6-mer frequency, TF over GST control) in [2]; 1.05 fold enrichment (6-mer frequency, TF over GST control) in assay [3]; 1.11 fold enrichment (6-mer frequency, TF over GST control) in assay [4]; 1.19 fold enrichment (6-mer frequency, TF over GST control) in [5]; 1.09 fold enrichment (6-mer frequency, TF over GST control) in assay [6]. Also, the binding signal in assay [7] was 1.14 fold enrichment (6-mer frequency, TF over GST control); in assay [8] it was 1.15 fold enrichment (6-mer frequency, TF over GST control); in [9], 1.06 fold enrichment (6-mer frequency, TF over GST control); in assay [10], 1.03 fold enrichment (6-mer frequency, TF over GST control); in assay [11] it was 1.16 fold enrichment (6-mer frequency, TF over GST control); in assay [12], 1.13 fold enrichment (6-mer frequency, TF over GST control). The binding signal in assay [13] is 1.15 fold enrichment (6-mer frequency, TF over GST control); in assay [14], 1.27 fold enrichment (6-mer frequency, TF over GST control); in [15], 1.21 fold enrichment (6-mer frequency, TF over GST control); in assay [16], 1.02 fold enrichment (6-mer frequency, TF over GST control); in [17], 1.09 fold enrichment (6-mer frequency, TF over GST control).

Values taken from PMC7862700, “An all-to-all approach to the identification of sequence-specific readers for epigenetic DNA modifications on cytosine”.
